Compound activity: PubChem, National Center for Advancing Translational Sciences (NCATS)
CHX counter = counter-screen hit for Shiga toxin inhibitors, cycloheximide | cell reporter, cycloheximide protein synthesis inhibition counterscreen | max response, % | 300,000 compounds, 12% hits; in the data active = max response mostly above about 13%, no sharp cut-off; inactive = mostly below about 14%; note: read at 38.3 µM for the half of the compounds with a filed dose; 0% is about no effect
AmpC inh no detg = AmpC beta-lactamase inhibition without detergent; AmpC nitrocefin hydrolysis, absorbance 480 nm, 0.0001% Triton; AID 485341; P00811; 330,000 compounds, 0.52% hits; Potency, µM (top dose mostly 57.1 µM), without a hit: at the top dose activity change, negative = inhibition, hits mostly inhibitors;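 note: potency is the fitted concentration of half-maximal effect; plate controls were no compound for no effect and no enzyme for full effect; nearly all actives have a fitted effect of over 20% in size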
Target sequence (P00811 whole entry, looked up): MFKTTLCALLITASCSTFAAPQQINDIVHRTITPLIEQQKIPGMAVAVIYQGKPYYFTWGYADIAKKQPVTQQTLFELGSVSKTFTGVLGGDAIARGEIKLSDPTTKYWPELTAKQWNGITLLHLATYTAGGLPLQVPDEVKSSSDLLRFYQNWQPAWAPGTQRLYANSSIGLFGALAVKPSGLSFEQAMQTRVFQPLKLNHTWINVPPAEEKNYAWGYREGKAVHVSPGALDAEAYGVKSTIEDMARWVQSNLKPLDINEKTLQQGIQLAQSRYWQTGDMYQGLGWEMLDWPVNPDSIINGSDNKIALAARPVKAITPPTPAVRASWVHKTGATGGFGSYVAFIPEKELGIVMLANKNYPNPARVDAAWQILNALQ
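20 mM phosphate pH 7.0 + 0.01% (detergent screen) or 0.0001% Triton X-100; 5.3 nM AmpC reagent; cpd preinc 15 min RT; nitrocefin (800 uM stock) to start; A480 q20 s × 4 min; Activity was normalised to no-enzyme and no-compound control wells.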
AmpC inh detg = blocks E. coli AmpC beta-lactamase in detergent assay. 370,000 compounds, 0.041% hits. P00811. Potency, µM (doses to about 114 µM), for the others: at the highest dose activity change, negative = inhibition, most hits filed as inhibitors. AmpC hydrolysis of nitrocefin, absorbance 480 nm, 0.01% Triton;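 note: potency is the fitted concentration of half-maximal effect; 0% = no-compound wells and -100% = no-enzyme wells; nearly all actives have a fitted effect of over 25% in size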
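20 mM phosphate pH 7.0 + 0.01% (detergent screen) or 0.0001% Triton X-100; 5.3 nM AmpC reagent; cpd preinc 15 min RT; nitrocefin (800 uM stock) to start; A480 q20 s × 4 min; Activity was normalised to no-enzyme and no-compound control wells.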
Shiga inhibitor = inhibitors of Shiga toxin in Vero cells | Vero cells, Shiga toxin protein synthesis inhibition reporter | inhibition, % at 38.7 µM | 290,000 compounds, 9.2% hits | AID 2315; in the data active = inhibition mostly above about 28%, no sharp cut-off; inactive = mostly below about 43%; note: 0% is about no effect
NS1 function inh = blocks influenza NS1 protein function. Potency, µM (highest dose often 46.1 µM), for inactives: at the highest dose activity, positive = more growth. 270,000 compounds, 0.4% hits; calls by dose curve; note: potency is the fitted concentration of half-maximal effect; actives are rising curves; nearly all actives have a fitted effect of over 50% in size
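Growth recovery, yeast-based: influenza A NS1 expressed in S. cerevisiae causes slow growth, and suppressors are detected by OD600. The parent strain without NS1 is used as positive control.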
Numbers without * were called inactive. The full list was thinned out, with hits kept by preference. Unless noted, calls come from the whole dose curve; as a rule, active = well fitted curve in the direction sought with a large enough effect; inconclusive = small, poorly fitted or top-dose-only effect, or another doubt; inactive = no such curve, though single readings can be large; an effect the other way counts as inactive or inconclusive.

`COc1ccc(C(=O)CCNc2cccc(Cl)c2)cc1` gave CHX counter 9, AmpC inh no detg -17%, AmpC inh detg 5%, Shiga inhibitor 24 and NS1 function inh 3%.
For CC(C)(C)c1nnc(NC(=O)COc2ccc3c(c2)OCO3)s1 the results were AmpC inh no detg -18% and AmpC inh detg 0%.
CC1=C(C(=O)c2ccccc2)C(c2ccc(O)cc2)NC(=S)N1 (stereo unspecified) was read as CHX counter 1, AmpC inh no detg -24%, AmpC inh detg 8%, Shiga inhibitor 9 and NS1 function inh 4%.
For C[C@H](CO)N1C[C@H](C)[C@@H](CN(C)S(=O)(=O)c2cn(C)cn2)Oc2ccc(NC(=O)NC3CCCCC3)cc2C1=O the results were AmpC inh no detg 92%.
`COc1ccc2c(C)c(CCC(=O)NCc3ccccc3OC)c(=O)oc2c1` gave AmpC inh detg 15%.
CC1CCCN(c2ccc(C(=O)NCc3cccs3)cn2)C1 (stereo unspecified) was read as CHX counter 45*, AmpC inh no detg -14%, AmpC inh detg -14%, Shiga inhibitor active and NS1 function inh -21%.
Screening CSc1ccccc1OCc1cc(C(=O)NC(C)Cc2cccc(C)n2)no1 (stereo unspecified) returned CHX counter 49*, AmpC inh no detg 123%, AmpC inh detg 1%, Shiga inhibitor 88* and NS1 function inh -30%.
COC(=O)Cc1ccc(NC(=O)c2ccc(C)c(C)c2)cc1 was read as CHX counter 45*, AmpC inh no detg -17%, AmpC inh detg -12%, Shiga inhibitor 51* and NS1 function inh -13%.
Cn1c(Cc2cccs2)nnc1SCC(=O)Nc1ccc(C(N)=O)cc1 was read as AmpC inh no detg -16% and AmpC inh detg -3%.
`O=C(Nc1ccon1)c1ccc(N2CCCCC2)c([N+](=O)[O-])c1` gave CHX counter 45*, AmpC inh no detg -18%, AmpC inh detg 2% and Shiga inhibitor 99*.
`O=C(N/N=C/c1sc2ccccc2c1O)c1ccccc1` gave CHX counter 50*, AmpC inh no detg -19%, AmpC inh detg -1%, Shiga inhibitor 61* and NS1 function inh -43%.
`COc1cc(C2Nc3cccc4cccc(c34)N2)ccc1O` gave CHX counter 0, AmpC inh no detg -43%, AmpC inh detg inconclusive, Shiga inhibitor -11 and NS1 function inh 23%.
Screening COc1ccccc1/C=C/C(=O)NCCc1ccccn1 returned CHX counter 55*, AmpC inh no detg 27%, AmpC inh detg -6%, Shiga inhibitor 88* and NS1 function inh -1%.
Cc1ccc(Cn2cc(CCC(=O)NC3CCCCC3)c3ccccc32)cc1 was read as AmpC inh detg 17%.
O=C(Nc1ccc(OCC(=O)N2CCOCC2)cc1)Nc1cccc(Cl)c1 was read as CHX counter 14*, AmpC inh no detg -14%, AmpC inh detg 4%, Shiga inhibitor 39* and NS1 function inh -1%.
Cc1ccc(NC(=O)C2CC2c2ccccc2)c([N+](=O)[O-])c1 (stereo unspecified) was read as CHX counter 35*, AmpC inh no detg -24%, AmpC inh detg -9%, Shiga inhibitor 34* and NS1 function inh -1%.
For O=C1NC(c2ccccc2O)Nc2ccccc21 (stereo unspecified) the results were CHX counter 13, AmpC inh no detg 11%, AmpC inh detg -8%, Shiga inhibitor 10 and NS1 function inh -21%.
CCOC(=O)c1sc(NC(=O)CCN2C(=O)c3ccccc3C2=O)c(C(=O)OCC)c1C was read as CHX counter 13*, AmpC inh no detg -10%, AmpC inh detg -3%, Shiga inhibitor 22 and NS1 function inh 9%.
Screening COc1ccc(NC(=O)C(c2ccc(C)cc2)N(C)C(=O)/C=C\c2ccc3c(c2)OCO3)cc1 (stereo unspecified) returned AmpC inh detg 10%.
O=S(=O)(NC1CCCCC1)c1ccc(Cl)s1 was read as CHX counter 6, AmpC inh no detg -46%, AmpC inh detg -10%, Shiga inhibitor -11 and NS1 function inh -14%.
`Cc1nn(CCOc2ccccc2)c(=O)n1-c1ccc(Cl)cc1` gave CHX counter 30*, AmpC inh no detg -8%, AmpC inh detg inconclusive and Shiga inhibitor 76*.
CCCOP(=O)(c1ccc(N(C)C)cc1)C(O)c1ccc(N(C)C)cc1 (stereo unspecified) was read as CHX counter -2, AmpC inh no detg 26%, AmpC inh detg -2%, Shiga inhibitor -2 and NS1 function inh -3%.
COc1ccc(Nc2nc(N)c3ccccc3n2)c(OC)c1 was read as CHX counter 34*, AmpC inh no detg -27%, AmpC inh detg -19%, Shiga inhibitor 45* and NS1 function inh -13%.
CN(C)/C=N/c1[nH]ncc1C#N was read as CHX counter -9, AmpC inh no detg -6%, AmpC inh detg -13% and Shiga inhibitor 28.
For O=C(COc1ccc(Cl)cc1Cl)N1CCCC1 the results were CHX counter 1, AmpC inh no detg 0%, AmpC inh detg -9%, Shiga inhibitor -3 and NS1 function inh 0%.
CCc1ccnc(NC(=O)NS(=O)(=O)c2ccc(C)cc2)c1 was read as CHX counter 16*, AmpC inh no detg -9%, AmpC inh detg 1%, Shiga inhibitor 23 and NS1 function inh 1%.
For CCC(Oc1ccccc1F)C(=O)Nc1c(C(=O)c2ccccc2)oc2ccccc12 (stereo unspecified) the results were AmpC inh detg 24%.
Screening Cc1ccc(NC(=S)N(CCC(C)C)C(C)c2ccncc2)c(Cl)c1 (stereo unspecified) returned CHX counter 23*, AmpC inh no detg 108%, AmpC inh detg 2%, Shiga inhibitor 35 and NS1 function inh 10%.
Screening O=C(COc1ccc2c3c(c(=O)oc2c1)CCC3)Nc1ccc(CN2CCOCC2)cc1 returned CHX counter 1, AmpC inh no detg 1%, AmpC inh detg -3%, Shiga inhibitor -1 and NS1 function inh -1%.
For O=C(COC(=O)c1ccccc1Br)Nc1ccccc1F the results were CHX counter 55*, AmpC inh no detg -33%, AmpC inh detg 5%, Shiga inhibitor 57* and NS1 function inh -1%.
`COc1cccc(C2CC(c3cccs3)=NN2C(=O)CCC(=O)O)c1OC` (stereo unspecified) gave CHX counter 11*, AmpC inh no detg -12%, AmpC inh detg inconclusive, Shiga inhibitor 19 and NS1 function inh inconclusive.
O=C(Nc1cc(Br)ccc1O)c1cc(-c2ccc3c(c2)OCO3)on1 was read as CHX counter 15*, AmpC inh no detg -22%, AmpC inh detg 1%, Shiga inhibitor 77* and NS1 function inh -14%.
CC1(C(=O)NCCN2CCOCC2)C=CC2(CCCCC2)N1C(=O)c1ccccc1 (stereo unspecified) was read as CHX counter 26*, AmpC inh no detg -16%, AmpC inh detg inconclusive, Shiga inhibitor 33 and NS1 function inh 13%.
For COc1ccc(-c2nnc(SCC#CCO)o2)cc1OC the results were CHX counter -2, AmpC inh no detg inconclusive, AmpC inh detg inconclusive, Shiga inhibitor 12 and NS1 function inh -5%.
CC1=C(C(=O)Nc2ccccn2)C(c2ccc(Br)cc2)NC(=S)N1 (stereo unspecified) was read as CHX counter 37*, AmpC inh no detg -39%, AmpC inh detg -10%, Shiga inhibitor 50* and NS1 function inh -2%.
